Screening data deposited in PubChem BioAssay by several laboratories.
This is a sample that favours compounds with a hit; in the whole collection about 27% have one here.
CYP2C9 activ – CYP2C9 (human) activation. P11712. recombinant CYP2C9, luciferin-H conversion, luminescence; active compounds read high; factor 1 = untreated enzyme, 0 = blocked. activation factor at 5 µM. 1.4% of 96,000 active. AID 1024;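 active = activation factor of 2 or more for CYP2C9 at a 5 µM dose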;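 also: 0 = sulfaphenazole-blocked wells and 1 = vehicle-only wells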
CYP2C19 activ – cytochrome P450 2C19 (human) activation | P33261 | recombinant CYP2C19, luciferin-H EGE luminescence; active compounds read high; 0 = fully inhibited enzyme, 1 = untreated enzyme | activation factor at 5 µM | 96,000 tested, under 10 active | AID 1025;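 active = activation factor of at least 2 at 5 µM in the primary screen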;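 also: 0 = wells with 2.5 mM tranylcypromine and 1 = vehicle-only wells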
Cav32 inh – human Cav3.2 channel inhibition, primary screen; O95180; Cav3.2-expressing cells, Fluo-4 calcium fluorescence FDSS; active compounds read low; B-score at 10 µM; 4% of 100,000 active; AID 449739;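 active = single-dose well whose peak fluorescence ratio is a statistical outlier from its plate by either plate-standardised score or position-corrected B-score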
CYP2C19 inh – human CYP2C19 inhibition; inhibition, % at 5 µM; 21% of 96,000 active; AID 778; P33261; CYP2C19 Supersomes, luciferin-H EGE luminescence, 30 min;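 active = CYP2C19 inhibition above a set limit at 5 µM in the primary screen, cut at about 50% in these data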;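 also: plate controls were negative control wells for no effect and 2.5 mM tranylcypromine positive control for full effect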
CYP2C9 inh – inhibitors of human CYP2C9; P11712; CYP2C9 Supersomes, luciferin-H conversion, luminescence; inhibition, % at 5 µM; 20% of 96,000 active; AID 777;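 active = blocking of liver enzyme CYP2C9 beyond about 50% at 5 µM, limit read from the data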
* hit, by the source's call; x = no result given.

SMILES	CYP2C9 activ	CYP2C19 activ	Cav32 inh	CYP2C19 inh	CYP2C9 inh
Cc1ccc2c(CSc3nnc(N)s3)cc(=O)oc2c1	0.6	0.2	-0.0134	84.8*	39.9
CCOc1ccc(OCc2cccc(C(=O)N3CCCC3)c2)cc1	0.3	0.6	0.095	39.7	65.9*
N#Cc1cc([N+](=O)[O-])ccc1Oc1cccc(/C=N/NC(=O)c2cccc(Cl)c2)c1	0.5	0.5	-2.48	45.6	49.3
O=C(NCCn1ccc2ccccc21)c1ccc(S(=O)(=O)N2CCCCC2)cc1	0.4	0.8	-1.86	17.0	56.5*
CS(=O)(=O)N(CC(=O)NCC1CCCO1)c1ccc(Cl)c(Cl)c1 (configuration not stated)	1.1	0.6	0.698	41.7	-8.4
CCOc1cc(C(=O)OCc2ccc(C(=O)OC)o2)cc(Br)c1OC	0.8	0.9	-2.21	13.5	22.3
CCn1c(SCC(=O)Nc2nc(C)c(C(=O)OC)s2)nnc1C(C)C	0.7	0.5	0.523	50.0*	34.0
CC(C)Oc1cc(O)c2c(=O)c(-c3ccc(O)cc3)coc2c1	0	1.1	-0.261	-9.0	96.5*
O=C(Nc1cccc(S(=O)(=O)N2CCOCC2)c1)c1ccco1	1.1	0.3	-0.158	75.0*	-7.8
COc1ccc(C(=O)NCCn2cc(SCC(=O)Nc3cc(C)on3)c3ccccc32)cc1OC	0.6	0.4	-0.547	56.0*	45.0
CC(C)(C)n1nnnc1C(c1cccnc1)N1CCN(c2ccccc2F)CC1 (configuration not stated)	x	x	0.246	x	x
CC(C)CC(C(=O)Nc1ccc2c(c1)OCCO2)N1C(=O)c2ccccc2C1=O (configuration not stated)	1	1.1	0.208	-12.3	4.0
Cc1cc(C)c2nc(Cl)c(CN(Cc3ccco3)C(=O)Nc3ccccc3C)cc2c1	0.2	0.9	-3.8	14.2	75.4*
COc1cccc(C(=O)NCCC2=CCCCC2)c1	0.6	0.1	0.0674	92.8*	42.8
CC(C)(C)OC(=O)NCCc1nnc(SCc2ccc(Cl)cc2Cl)o1	0.2	0.4	-5.2*	60.4*	75.3*
O=C(NC(Cc1ccccc1)C(=O)O)/C(=C\c1ccc(F)cc1)NC(=O)c1ccccc1 (configuration not stated)	0.9	1	-0.586	-1.4	7.7
CC(=Nc1ccccc1)C1=C(O)CSC1=O	0.7	0.6	-1.48	35.4	28.9
Cc1[nH]nc2ncc(C(=O)c3cc(Cl)cc(Cl)c3O)cc12	0.7	1	-1.7	-2.7	31.8
Cc1cccc(-c2noc(CN(C(=O)C(c3ccccc3)c3ccccc3)C(C)C)n2)c1	0.5	0.9	-6.72*	10.7	51.3*
O=C1c2ccccc2C(=O)N1CC(O)CN1CCOCC1 (configuration not stated)	x	x	0.888	x	x
CCOC(=O)c1sc2nc(N3CCOCC3)c3c(c2c1N)CCN(C)C3	0.9	0.9	-0.243	6.6	11.7
Cc1cc(=O)oc(C)c1C(=O)NCCN1CCOCC1	1	0.8	-0.103	15.5	2.2
O=C(CSc1nnc(-c2ccccc2)o1)c1nnc(-c2ccccc2)o1	0.3	0.9	0.00532	8.8	74.5*
O=C(CCCOc1ccc(Cl)cc1Cl)Nc1cccnc1	0.5	0.3	x	72.2*	51.5*
CCOc1ccc(C(C)(C)C)cc1S(=O)(=O)N1CCOCC1	0.5	0.3	x	67.9*	50.3*
SMILES	CYP2C9 activ	CYP2C19 activ	Cav32 inh	CYP2C19 inh	CYP2C9 inh
Cc1ccc(S(=O)(=O)N2CCC(C(=O)Nc3ccccc3N3CCCCC3)CC2)cc1	0.1	0.2	-3.32	79.7*	86.8*
C/C=C(\C)C(=O)Nc1cccc(C2=NOC3(C2)C[C@H](C(N)=O)N(C(=O)CC#N)C3)c1 (some centres not stated)	x	x	0.104	x	x
CCSC1=C(C#N)C(c2cccc(O)c2)CC(=O)N1 (configuration not stated)	1	0.9	1.67	11.2	-2.1
CCN(CC(=O)NCc1ccc(F)cc1)Cc1nc2cc(Cl)ccc2c(=O)[nH]1	0.4	0.6	-1.51	41.2	60.0*
CC(C)(C)OCC(NC(=O)C(CC(N)=O)NC(=O)OC(C)(C)C)C(=O)OC(C)(C)C (configuration not stated)	1.1	1	-1.23	2.7	-6.9
O=C(Cc1cccs1)N1CCCC(c2nc3c(nnn3Cc3ccc(F)cc3)c(=O)[nH]2)C1 (configuration not stated)	0.4	0.8	-2.39	19.2	57.4*
CCn1c2ccccc2c2cc(NC(=O)COc3ccc(OC)cc3)ccc21	1.2	0.4	0.00171	64.6*	-19.2
COc1ccc(-c2cc(-c3cc(OC)ccc3O)[nH]n2)cc1	0.6	0.9	-4.54*	13.4	37.9
O=C(Nc1ccccc1Cl)c1ccccc1Cl	1.4	0.8	0.0172	18.7	-35.6
O=C(NS(=O)(=O)c1ccc2c(c1)OCCO2)c1ccccc1	0.4	1.1	0.026	-7.1	58.4*
CC(C)(C)C1CCC(OC(=O)c2ccncc2)CC1 (configuration not stated)	0.1	0	-0.657	98.8*	94.2*
Cc1ccccc1N=C1NC(=O)CC(c2ccccc2)S1 (configuration not stated)	0.7	0.4	-2.77	62.8*	32.4
CCN(CC)S(=O)(=O)c1cc(OC)c(Cl)cc1Cl	3*	0	-0.973	97.3*	-203.5
CSc1nc(Oc2ccccc2)c2sccc2n1	0.4	0.9	0.455	9.6	60.0*
COc1cc(/C=N/NC(=O)COc2ccc(Cl)cc2)ccc1OS(=O)(=O)c1ccc(C)cc1	0.4	0.6	-1.85	36.8	64.5*
Cn1c(=O)c2c(nc(NCc3ccco3)n2Cc2ccccc2Cl)n(C)c1=O	1.1	1	0.0759	1.8	-9.1
O=C(Cc1ccc(-n2cccc2)cc1)NCc1cccs1	0.7	1	-1.56	4.6	30.8
Cc1ccc(NC(=O)CN(C)Cc2nc3ccccc3c(=O)[nH]2)c(Br)c1	0.3	0.7	1.07	27.7	68.0*
CCOC(=O)c1cn(-c2nc(-c3ccc(Cl)c(Cl)c3)cs2)c2c(F)c(N3CCOCC3)c(F)cc2c1=O	0.8	1.1	x	-5.2	17.4
Cc1cccc(-c2nsc(SCC(=O)Nc3cc(C)on3)n2)c1	0.7	0.9	-1.42	8.4	27.6
CC1CC1C(=O)OCc1cc(=O)n2cc(Br)ccc2n1 (configuration not stated)	0.6	0.4	0.149	63.2*	35.5
NC(=O)C1CCN(CCC(=O)Nc2cccc(Cl)c2)CC1	0.9	0.8	1.3	18.3	10.2
CCn1ncc(Cl)c1C(=O)Nc1ccncc1	0.1	0	-0.443	96.2*	93.3*
C=CCn1c(SCC(=O)Nc2ccc3c(c2)OCO3)nnc1-c1ccccc1	0.5	0.5	0.429	53.8*	51.9*
CCc1ccc(-n2c(SCC(=O)Nc3cc(C)[nH]n3)nc3[nH]ncc3c2=O)cc1	0.9	1	0.22	4.1	6.4
SMILES	CYP2C9 activ	CYP2C19 activ	Cav32 inh	CYP2C19 inh	CYP2C9 inh
O=C(Nc1ccccc1-c1ccccc1)c1ccc(Br)o1	0.7	0.5	-3.92*	47.6	30.2
CCOc1ccccc1N1CCN(S(=O)(=O)c2cccc3nsnc23)CC1	0.3	0.1	-2.69	94.0*	69.5*
CCCC[C@@H]1C[C@H]1[C@@H](NC(=O)c1cccs1)c1ccc(C(F)(F)F)cc1	x	x	-2.3	x	x
Cc1cc(C)c(C#N)c(SCc2nc3ccccc3[nH]2)n1	0.4	0.4	-0.63	56.1*	57.9*
O=C(CCCCn1c(=O)c2ccccc2n(CC(=O)Nc2ccc(F)cc2)c1=O)NCc1ccco1	0.2	0.4	0.658	55.0*	81.4*
Cc1cccc(C)c1NC(=O)CS(=O)CC(=O)NC1CCCc2ccccc21 (configuration not stated)	x	x	0.248	x	x
